From PubChem BioAssay (EPA / NIEHS)
Values joined by “and” are separate entries in the source; they are usually repeats but may differ in a detail not shown here. Equal values may be shown once. Records with an inconclusive call do not appear. More than one record can exist for a structure, and the calls need not agree. Active and inactive are the calls of the source. How the source made its calls: active means hit-call score of the fitted dose curve at least 0.9, where 1 is the maximum; inconclusive means response in the unintended direction; inactive means score below 0.9.

The molecules below were run against rat Serotonin Transporter (SERT), Slc6a4 (gene 25553) (UniProt P31652) (assay: NVS_TR_rSERT: NovaScreen (NVS) Transporter Assay for rat Serotonin Transporter (SERT) (AID 2283375)).
How it was run: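 Rat forebrain membranes were incubated with test chemical for 1 hour; radioligand binding to SERT was measured by filter-based scintillation counting. Primary screen ran in duplicate at 25 uM, with actives followed up in concentration series; DMSO served as negative control.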

rat Serotonin Transporter (SERT), Slc6a4 (gene 25553), sequence (P31652 whole entry, looked up): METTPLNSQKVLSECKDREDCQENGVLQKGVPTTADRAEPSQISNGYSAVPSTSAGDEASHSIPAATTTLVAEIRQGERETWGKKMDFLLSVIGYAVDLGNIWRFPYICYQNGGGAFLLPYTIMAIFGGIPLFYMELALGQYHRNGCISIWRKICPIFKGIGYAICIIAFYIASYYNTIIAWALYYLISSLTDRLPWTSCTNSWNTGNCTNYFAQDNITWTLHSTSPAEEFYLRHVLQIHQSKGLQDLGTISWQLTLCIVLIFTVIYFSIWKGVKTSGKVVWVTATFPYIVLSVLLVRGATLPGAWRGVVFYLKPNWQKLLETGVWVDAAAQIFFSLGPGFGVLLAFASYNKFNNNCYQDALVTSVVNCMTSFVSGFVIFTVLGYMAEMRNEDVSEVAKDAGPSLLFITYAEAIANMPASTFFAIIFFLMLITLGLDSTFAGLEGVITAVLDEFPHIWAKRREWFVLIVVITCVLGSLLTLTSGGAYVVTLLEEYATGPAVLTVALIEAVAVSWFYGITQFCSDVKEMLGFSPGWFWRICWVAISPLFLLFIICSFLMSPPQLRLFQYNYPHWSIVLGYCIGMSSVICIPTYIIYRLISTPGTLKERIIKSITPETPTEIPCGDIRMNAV

Question: For `CSc1ccc(Oc2ccc(S(N)(=O)=O)cc2CN(C)C)cc1C`, which AC50 is on record?
Answer: The AC50 was 0.00229 µM (active).

Question: `COc1ccc(OC(F)(F)F)cc1CN[C@H]1CCCN[C@H]1c1ccccc1` was tested. Which AC50 did it give?
Answer: The AC50 was 11.7 µM (active).

Question: `Cn1cnc2c1c(=O)[nH]c(=O)n2C` was tested. Which AC50 did it give?
Answer: The AC50 was 2.36 µM (active).

Question: With `O=C(N[C@@H](c1ccccc1)[C@@H]1CCCCN1)c1cccc(C(F)(F)F)c1Cl` as the molecule, how does the AC50 read?
Answer: The AC50 was 7.98 µM (active).

Question: Which outcome does the source give for `Cc1cc(SC2=C(O)C[C@@](CCc3ccc(N)cc3)(C(C)C)OC2=O)c(C(C)(C)C)cc1CO` here?
Answer: Its outcome is “inactive”.

Question: `CCN(CC)CCOc1ccc(C(=C(Cl)c2ccccc2)c2ccccc2)cc1` was tested. Which AC50 did it give?
Answer: The AC50 was 7.45 µM (active).

Question: `CCc1nc(N)nc(N)c1-c1ccc(Cl)cc1` was tested. Which AC50 did it give?
Answer: Its AC50 is 9.78 µM (active).

Question: For `CN(C)CCCN1c2ccccc2Sc2ccc(Cl)cc21`, which AC50 is on record?
Answer: Its AC50 is 2.55 µM (active).

What follows are molecules tested against human Norepinephrine Transporter (NET), SLC6A2 (gene 6530) (UniProt P23975) (assay: NVS_TR_hNET: NovaScreen (NVS) Transporter Assay for human Norepinephrine Transporter (NET) (AID 2283377);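 further: cell-free membrane protein extracted from CHO cells expressing human NET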).
How it was run: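 Radioligand binding to human NET in cell-free CHO-derived protein preparations, read by filter-based scintillation counting 1 hour after dosing. Loss of signal versus DMSO baseline indicated displacement; primary screening in duplicate at 25 uM, actives then titrated.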

human Norepinephrine Transporter (NET), SLC6A2 (gene 6530), sequence (P23975 whole entry, looked up): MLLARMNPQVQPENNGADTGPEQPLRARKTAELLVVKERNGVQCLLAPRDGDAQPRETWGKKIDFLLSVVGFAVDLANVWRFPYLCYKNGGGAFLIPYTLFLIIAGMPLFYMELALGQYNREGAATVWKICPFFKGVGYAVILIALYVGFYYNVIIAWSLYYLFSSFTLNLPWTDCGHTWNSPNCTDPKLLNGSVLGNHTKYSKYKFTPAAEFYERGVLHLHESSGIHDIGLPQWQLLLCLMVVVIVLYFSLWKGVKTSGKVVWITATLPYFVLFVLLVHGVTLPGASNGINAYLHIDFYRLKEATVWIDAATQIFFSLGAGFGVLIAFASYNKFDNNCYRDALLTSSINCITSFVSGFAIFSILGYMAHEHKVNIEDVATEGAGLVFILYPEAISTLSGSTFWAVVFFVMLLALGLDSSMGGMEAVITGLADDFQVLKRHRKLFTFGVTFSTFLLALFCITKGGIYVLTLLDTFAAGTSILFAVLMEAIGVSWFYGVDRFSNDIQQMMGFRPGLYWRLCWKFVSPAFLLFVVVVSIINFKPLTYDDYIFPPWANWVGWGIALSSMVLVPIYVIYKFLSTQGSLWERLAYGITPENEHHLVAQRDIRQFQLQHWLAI

Question: With `CSc1ccc(Oc2ccc(S(N)(=O)=O)cc2CN(C)C)cc1C` as the molecule, how does the AC50 read?
Answer: The AC50 was 4.12 µM (active).

Question: For `COc1ccc(OC(F)(F)F)cc1CN[C@H]1CCCN[C@H]1c1ccccc1`, which AC50 is on record?
Answer: The AC50 was 11.1 µM (active).

Question: `CCc1cc(C2=C(C(=O)O)N(c3ccccc3C(F)(F)F)S(=O)(=O)c3ccccc32)cc2c1OCO2` was tested. Which outcome did it give?
Answer: The outcome was “inactive”.

Question: How did the outcome turn out when `Nc1nc(=S)c2[nH]cnc2[nH]1` was run?
Answer: Its outcome is “inactive”.

Question: Which outcome does the source give for `NC(=Nc1ccccc1)Nc1ccccc1` here?
Answer: Its outcome is “inactive”.

Question: `O=C(O)CN(CC(=O)O)CC(=O)O` was tested. Which outcome did it give?
Answer: The outcome was “inactive”.

Question: For `CN(C)C(=O)NC1(c2ccccc2)CCN(CC[C@@]2(c3ccc(F)c(F)c3)CN(C(=O)c3ccccc3)CCO2)CC1`, which outcome is on record?
Answer: The outcome was “inactive”.

Question: `O=Cc1ccccc1C=O` was tested. Which AC50 did it give?
Answer: The AC50 was 7.28 µM (active).

Question: How did the AC50 turn out when `O=C(N[C@@H](c1ccccc1)[C@@H]1CCCCN1)c1cccc(C(F)(F)F)c1Cl` was run?
Answer: The AC50 was 8.04 µM (active).

Question: For `Cc1cc(Cc2ccc(N)c(C)c2)ccc1N`, which AC50 is on record?
Answer: Its AC50 is 6.22 µM (active).

Question: Which AC50 does the source give for `Cc1ccc(-c2cc(C(F)(F)F)nn2-c2ccc(S(N)(=O)=O)cc2)cc1` here?
Answer: The AC50 was 6.38 µM (active).

Question: For `S=c1[nH]c2ccccc2s1`, which AC50 is on record?
Answer: Its AC50 is 13.6 µM (active).

Question: `COC(=O)[C@H]1[C@H]2C[C@@H]3c4[nH]c5cc(OC)ccc5c4CCN3C[C@H]2C[C@@H](OC(=O)c2cc(OC)c(OC)c(OC)c2)[C@@H]1OC` was tested. Which AC50 did it give?
Answer: The AC50 was 5.72 µM (active).

Question: `CC(C)NCC(O)c1ccc(O)c(O)c1` (stereo not given) was tested. Which outcome did it give?
Answer: Its outcome is “inactive”.

Question: Which AC50 does the source give for `CCC(C)N(C)C(=O)c1cc2ccccc2c(-c2ccccc2Cl)n1` (stereo not given) here?
Answer: Its AC50 is 6.81 µM (active).

Question: How did the AC50 turn out when `CCCCCCCCCCCCCCOS(=O)(=O)O` was run?
Answer: The AC50 was 37.7 µM (active).

Question: With `CCc1nc(N)nc(N)c1-c1ccc(Cl)cc1` as the molecule, how does the AC50 read?
Answer: Its AC50 is 2.23 µM (active).

Question: For `CN(C)C(=O)NC1(c2ccccc2)CCN(CCC[C@]2(c3ccc(Cl)c(Cl)c3)CCCN(C(=O)c3ccccc3)C2)CC1`, which AC50 is on record?
Answer: Its AC50 is 0.124 µM (active).

What follows are molecules tested against mouse Estrogen Receptor alpha (Era), Esr1 (gene 13982) (UniProt P19785) (assay: NVS_NR_mERa: NovaScreen (NVS) Nuclear Receptor Binding Assay for mouse Estrogen Receptor alpha (Era) (AID 2283378);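 further: hit means loss of bound radioligand signal relative to DMSO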).
How it was run: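 Cell-free radioligand binding with extracted mouse Era protein; competitive displacement of radiolabelled ligand, read by filter-based scintillation counting 18 hours after dosing. Loss of signal versus DMSO baseline taken as binding; single screening concentration 25 uM, actives followed in concentration series.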

mouse Estrogen Receptor alpha (Era), Esr1 (gene 13982), sequence (P19785 whole entry, looked up): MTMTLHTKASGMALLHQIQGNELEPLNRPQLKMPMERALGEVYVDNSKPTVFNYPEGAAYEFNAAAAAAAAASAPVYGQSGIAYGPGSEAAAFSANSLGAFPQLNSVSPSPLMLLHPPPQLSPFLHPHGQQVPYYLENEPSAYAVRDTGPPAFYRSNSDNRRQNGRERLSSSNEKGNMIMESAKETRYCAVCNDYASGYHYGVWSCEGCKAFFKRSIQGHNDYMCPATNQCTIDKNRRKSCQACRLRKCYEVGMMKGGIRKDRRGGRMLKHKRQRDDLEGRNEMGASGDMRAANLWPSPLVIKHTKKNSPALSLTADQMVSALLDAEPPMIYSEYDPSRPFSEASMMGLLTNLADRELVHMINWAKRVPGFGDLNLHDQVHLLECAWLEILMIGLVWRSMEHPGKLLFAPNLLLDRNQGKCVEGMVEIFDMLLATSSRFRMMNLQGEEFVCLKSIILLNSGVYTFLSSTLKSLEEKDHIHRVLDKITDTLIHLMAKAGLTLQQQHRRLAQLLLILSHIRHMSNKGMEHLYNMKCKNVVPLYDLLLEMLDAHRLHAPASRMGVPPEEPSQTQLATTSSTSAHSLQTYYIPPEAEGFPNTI

Question: For `OCC(CO)n1cnc(-c2ccc(F)cc2)c1-c1ccnc(Oc2ccccc2)n1`, which outcome is on record?
Answer: The outcome was “inactive”.

Question: Which outcome does the source give for `CSc1ccc(Oc2ccc(S(N)(=O)=O)cc2CN(C)C)cc1C` here?
Answer: The outcome was “inactive”.

Question: Which outcome does the source give for `CCCCC(CC)COC(=O)CCCCCCCC(=O)OCC(CC)CCCC` (stereo not given) here?
Answer: The outcome was “inactive”.

Question: For `CC(C)OC(=O)C(C)(C)Oc1ccc(C(=O)c2ccc(Cl)cc2)cc1`, which outcome is on record?
Answer: The outcome was “inactive”.

Question: Which outcome does the source give for `Cc1ccc(-c2cc(C(F)(F)F)nn2-c2ccc(S(N)(=O)=O)cc2)cc1` here?
Answer: The outcome was “inactive”.

Question: How did the AC50 turn out when `CC(=O)[C@@]1(O)CC[C@H]2[C@@H]3CCC4=CC(=O)CC[C@]4(C)[C@H]3CC[C@@]21C` was run?
Answer: The AC50 was 10.1 µM (active).

Question: What about the outcome of the same molecule?
Answer: Its outcome is “inactive”.

Question: How did the outcome turn out when `CN(C)C(=O)NC1(c2ccccc2)CCN(CCC[C@]2(c3ccc(Cl)c(Cl)c3)CCCN(C(=O)c3ccccc3)C2)CC1` was run?
Answer: Its outcome is “inactive”.

Each molecule was assayed against Agonist Androgen Response Element (ARE), AR (gene 367) (UniProt P10275) (assay: OT_AR_ARELUC_AG_1440: Odyssey Thera (OT) 24-hour CHO-K1 Luciferase Assay for Agonist Androgen Response Element (ARE) (AID 2283379)).
How it was run: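 Seed CHO-K1 cells; dose compounds for 24 h; add D-luciferin plus ATP in PBS; read luminescence. Signal increase relative to vehicle defines agonist activity, with at least 3 replicate wells per sample.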

Agonist Androgen Response Element (ARE), AR (gene 367), sequence (P10275 whole entry, looked up): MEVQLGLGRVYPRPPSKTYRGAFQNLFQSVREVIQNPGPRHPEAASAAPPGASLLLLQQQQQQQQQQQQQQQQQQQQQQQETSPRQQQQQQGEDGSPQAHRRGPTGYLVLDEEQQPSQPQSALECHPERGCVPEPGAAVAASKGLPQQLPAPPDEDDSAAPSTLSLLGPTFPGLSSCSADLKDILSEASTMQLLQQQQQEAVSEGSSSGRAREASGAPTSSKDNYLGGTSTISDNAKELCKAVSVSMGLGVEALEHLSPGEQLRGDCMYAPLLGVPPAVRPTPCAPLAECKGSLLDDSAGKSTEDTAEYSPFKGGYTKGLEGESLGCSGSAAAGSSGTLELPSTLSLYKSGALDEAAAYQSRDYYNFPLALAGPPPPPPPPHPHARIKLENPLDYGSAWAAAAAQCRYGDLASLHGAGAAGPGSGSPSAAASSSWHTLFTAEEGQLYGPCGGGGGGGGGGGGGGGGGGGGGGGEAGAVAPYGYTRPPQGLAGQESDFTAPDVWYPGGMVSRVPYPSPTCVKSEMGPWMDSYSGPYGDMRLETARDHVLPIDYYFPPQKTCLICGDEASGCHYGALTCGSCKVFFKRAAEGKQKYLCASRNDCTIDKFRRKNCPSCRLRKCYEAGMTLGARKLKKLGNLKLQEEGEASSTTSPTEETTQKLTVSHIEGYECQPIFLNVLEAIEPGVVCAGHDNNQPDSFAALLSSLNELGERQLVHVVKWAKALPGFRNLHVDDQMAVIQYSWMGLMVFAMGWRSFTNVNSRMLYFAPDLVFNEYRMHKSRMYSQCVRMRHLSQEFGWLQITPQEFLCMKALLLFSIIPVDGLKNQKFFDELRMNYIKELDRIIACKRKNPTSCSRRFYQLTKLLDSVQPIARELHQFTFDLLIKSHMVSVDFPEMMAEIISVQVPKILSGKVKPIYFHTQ

Question: For `CSc1ccc(Oc2ccc(S(N)(=O)=O)cc2CN(C)C)cc1C`, which outcome is on record?
Answer: Its outcome is “inactive”.

Question: With `Nc1nc(=S)c2[nH]cnc2[nH]1` as the molecule, how does the outcome read?
Answer: Its outcome is “inactive”.

Question: How did the outcome turn out when `O=Cc1ccccc1C=O` was run?
Answer: Its outcome is “inactive”.

Question: How did the outcome turn out when `Cc1cc(SC2=C(O)C[C@@](CCc3ccc(N)cc3)(C(C)C)OC2=O)c(C(C)(C)C)cc1CO` was run?
Answer: Its outcome is “inactive”.

Question: How did the outcome turn out when `Cc1ccc(-c2cc(C(F)(F)F)nn2-c2ccc(S(N)(=O)=O)cc2)cc1` was run?
Answer: The outcome was “inactive”.

Question: For `CCOCCOCCO`, which outcome is on record?
Answer: Its outcome is “inactive”.

Question: How did the outcome turn out when `CCN(CC)CCOc1ccc(C(=C(Cl)c2ccccc2)c2ccccc2)cc1` was run?
Answer: The outcome was “inactive”.

Question: `CCC(C)N(C)C(=O)c1cc2ccccc2c(-c2ccccc2Cl)n1` (stereo not given) was tested. Which outcome did it give?
Answer: Its outcome is “inactive”.

Each molecule was assayed against Estrogen receptor beta (Homo sapiens) (UniProt Q92731) (assay: OT_ER_ERbERb_1440: Odyssey Thera (OT) 24-hour HEK293T Protein-Complementation Assay for Estrogen Receptor-beta/-beta Homodimer (AID 2283380);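 further: fluorescence gain from ER beta LBD homodimer complementation read by laser scanning cytometry; scored as signal increase over DMSO baseline for both agonists and antagonists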).
How it was run: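 HEK293T cells stably expressing human ER-beta LBD (aa 310-547) PCA homodimer pair, dosed 24 h; formaldehyde-fixed, Draq5-stained. Readout: increase in nuclear (agonist) or nuclear plus cytoplasmic (antagonist) fluorescence intensity versus DMSO, gain-of-signal fitting.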

Estrogen receptor beta (Homo sapiens), sequence (Q92731 whole entry, looked up, the tested form may be a part): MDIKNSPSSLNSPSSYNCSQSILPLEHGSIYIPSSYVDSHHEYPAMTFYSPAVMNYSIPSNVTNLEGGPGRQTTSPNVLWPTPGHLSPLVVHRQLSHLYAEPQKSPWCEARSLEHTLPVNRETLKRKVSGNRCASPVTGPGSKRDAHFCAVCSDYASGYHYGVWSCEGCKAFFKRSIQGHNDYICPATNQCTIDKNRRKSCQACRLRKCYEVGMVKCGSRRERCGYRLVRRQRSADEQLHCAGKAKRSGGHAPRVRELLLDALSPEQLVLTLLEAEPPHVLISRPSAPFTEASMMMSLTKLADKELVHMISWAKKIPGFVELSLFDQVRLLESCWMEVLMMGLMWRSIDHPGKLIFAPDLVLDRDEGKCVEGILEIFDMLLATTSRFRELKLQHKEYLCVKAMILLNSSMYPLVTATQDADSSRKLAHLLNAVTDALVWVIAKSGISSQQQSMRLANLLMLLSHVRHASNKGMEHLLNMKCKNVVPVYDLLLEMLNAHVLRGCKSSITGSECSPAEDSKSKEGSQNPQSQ

Question: How did the outcome turn out when `OCC(CO)n1cnc(-c2ccc(F)cc2)c1-c1ccnc(Oc2ccccc2)n1` was run?
Answer: Its outcome is “inactive”.

Question: For `CSc1ccc(Oc2ccc(S(N)(=O)=O)cc2CN(C)C)cc1C`, which outcome is on record?
Answer: Its outcome is “inactive”.

Question: `COc1ccc(OC(F)(F)F)cc1CN[C@H]1CCCN[C@H]1c1ccccc1` was tested. Which outcome did it give?
Answer: The outcome was “inactive”.

Question: Which outcome does the source give for `Nc1nc(=S)c2[nH]cnc2[nH]1` here?
Answer: The outcome was “inactive”.

Question: `NC(=Nc1ccccc1)Nc1ccccc1` was tested. Which outcome did it give?
Answer: The outcome was “inactive”.

Question: Which outcome does the source give for `CC(C)OC(=O)C(C)(C)Oc1ccc(C(=O)c2ccc(Cl)cc2)cc1` here?
Answer: Its outcome is “inactive”.

Question: How did the outcome turn out when `O=Cc1ccccc1C=O` was run?
Answer: The outcome was “inactive”.

Question: For `O=C(N[C@@H](c1ccccc1)[C@@H]1CCCCN1)c1cccc(C(F)(F)F)c1Cl`, which outcome is on record?
Answer: Its outcome is “inactive”.

Question: With `Cc1cc(Cc2ccc(N)c(C)c2)ccc1N` as the molecule, how does the AC50 read?
Answer: The AC50 was 64.1 µM (active).

Question: `CC(=O)[C@@]1(O)CC[C@H]2[C@@H]3CCC4=CC(=O)CC[C@]4(C)[C@H]3CC[C@@]21C` was tested. Which outcome did it give?
Answer: The outcome was “inactive”.

Question: For `S=c1[nH]c2ccccc2s1`, which outcome is on record?
Answer: Its outcome is “inactive”.

Question: Which AC50 does the source give for `CCN(CC)CCOc1ccc(C(=C(Cl)c2ccccc2)c2ccccc2)cc1` here?
Answer: The AC50 was 60.4 nM (active) and 53.3 nM (active) and 30.6 nM (active).

Question: With `CC(C)NCC(O)c1ccc(O)c(O)c1` (stereo not given) as the molecule, how does the outcome read?
Answer: The outcome was “inactive”.

Question: `CCC(C)N(C)C(=O)c1cc2ccccc2c(-c2ccccc2Cl)n1` (stereo not given) was tested. Which outcome did it give?
Answer: The outcome was “inactive”.

Question: Which outcome does the source give for `CCCCCCCCCCCCCCOS(=O)(=O)O` here?
Answer: The outcome was “inactive”.

Question: Which outcome does the source give for `CCc1nc(N)nc(N)c1-c1ccc(Cl)cc1` here?
Answer: The outcome was “inactive”.

Question: With `CN(C)CCCN1c2ccccc2Sc2ccc(Cl)cc21` as the molecule, how does the outcome read?
Answer: Its outcome is “inactive”.

Question: How did the outcome turn out when `CN(C)C(=O)NC1(c2ccccc2)CCN(CCC[C@]2(c3ccc(Cl)c(Cl)c3)CCCN(C(=O)c3ccccc3)C2)CC1` was run?
Answer: Its outcome is “inactive”.
